Screening data as filed in PubChem BioAssay.
KDM5B inh: Primary screen for KDM5B Histone Demethylases FDH-coupled qHTS | Lysine-specific demethylase 5B (Homo sapiens), Q9UGL1 | KDM5B demethylase, FDH-coupled NADH fluorescence (FDH is formaldehyde dehydrogenase) | Potency, µM (highest dose often 57.7 µM), most hits filed as inhibitors | actives 2.6% (n = 220,000) | AID 1347165, 2019; active means well fitted inhibition curve with a large enough effect; further: 0% is about no effect; nearly all actives have a fitted effect of over 70% in size
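KDM5BΔAP (200 nM final) in 50 mM HEPES pH 7.5, 0.01% Tween-20 was preincubated 10 min at RT with compound over a concentration range. Substrate mix (H3K4me3 12.5 µM, α-KG 25 µM, Fe²⁺, ascorbate, NAD⁺, FDH) was added, and NADH fluorescence change over 30 min gave dose-response curves.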
Numbers without * were called inactive; i = inactive; [ ] = dose if it differs, or a comment. Many of the other results were omitted from the sample, so hits are more common in it than they were. Potency means the concentration at half of the fitted maximal effect.

SMILES	KDM5B inh
c1ccc(CN2CCn3c(nnc3C3CCCNC3)C2)cc1 (configuration not stated)	i
CCCC/C(C)=N/NC(=S)Nc1ccccc1	i
CC(C)(C)OC(=O)N1CCC(NC(=O)c2nc(-c3ccccc3)c3ccccn23)CC1	79.4µM*
COc1cc2c(cc1OC)C(C[C@H]1CN(S(=O)(=O)c3cccc(C#N)c3)CC[C@H]1CC(=O)O)=NCC2	i
Cc1cc(C)c(NC(=O)c2cnc3ccccc3n2)c(C)c1	i
N#CCN1CCNCC1	i
CCCn1c(=O)n(C)c(=O)c2c(SCC(=O)Nc3ccc4c(c3)OCO4)nc(C3CC3)nc21	i
Cc1cc(C)cc(-c2ccccc2CN)c1	i
Cc1nc(CN2CC3(CCN(C)C3)c3cc(C(=O)NCC4CC4)ccc32)cs1 (configuration not stated)	28.2µM*
CCC(=O)Nc1nc2c(C)cc(NS(=O)(=O)c3cc(F)ccc3F)cc2s1	i
COc1ccccc1-c1nc(C(=O)NC2CC2)n2ccccc12	i
Cc1cc(C)n(Cc2ccc(C(=O)N3CCC(c4noc(-c5cccnc5)n4)C3)o2)n1 (configuration not stated)	i
Cc1ccc(Cn2c(C3CCN(C(=O)c4ccc(C)c(F)c4)CC3)n[nH]c2=O)cc1	i
Cc1ccccc1N(C)C1CN(C(=O)c2ccc3c(c2)OCO3)C1	i
COc1ccc(NC(=O)c2ccc(-c3ncc4cnc(C5=CCOCC5)cn34)cc2)cn1	28.2µM*
CCOc1ccc(CCNC(=S)NC(=O)c2ccc(F)cc2Cl)cc1OCC	i
O=C(CSc1nncn1C1CC1)c1c[nH]c2ccccc12	i
CN(C)C[C@@H]1CN(C)C[C@H]1NC(=O)c1cnccn1	i
COc1cccc(-c2ncc3c(n2)OCCN(CC2CC2)C3=O)c1OC	i
CN(C)C(=O)COC(=O)c1ccccc1-c1nc2ccccc2s1	i
CC(C)(C)c1ccc(C(=O)NCC(c2cccs2)N2CCCC2)cc1 (configuration not stated)	i
CN(C)C[C@@H]1CN(c2ncccn2)C[C@H]1NC(=O)COc1ccc(Cl)cc1	28.2µM*
COc1ccc(CCNC(=O)c2ccc(N(C)S(=O)(=O)c3ccccc3)cc2)cc1	i
O=C1Nc2ccccc2C12CN(Cc1cncs1)C2	i
O=C(O)CCC(=O)N1N=C(c2ccco2)CC1c1ccc2nccnc2c1 (configuration not stated)	i
SMILES	KDM5B inh
COC(=O)C(NC(=O)Nc1ccccc1)C12CC3CC(CC(C3)C1)C2 (configuration not stated)	i
O=C(NCc1ccc(Cl)cc1)[C@@H]1Cc2nc[nH]c2CN1Cc1cccs1	i
N#Cc1nc(-c2cccc3ccccc23)oc1N1CCC(C(N)=O)CC1	i
O=C(O)c1ccc(CN2Cc3[nH]cnc3C[C@H]2c2nc(-c3cccc([N+](=O)[O-])c3)no2)cc1	i
Cc1cc(C(=O)NCCC(c2ccccc2)c2ccccc2)c2ccccc2n1	i
O=C(c1ccccc1)N1CCN2C(=O)N(Cc3ccccn3)C[C@H]2C1	i
CCc1ccc(NC(=O)CN(c2cccc(C)c2C)S(C)(=O)=O)cc1	i
Cc1ccc(NC(=O)N2CCC3(CC2)OCCO3)cc1C	i
CC(C)NC(=O)N[C@H]1C[C@H]2C(=O)NC[C@@H](CCC(=O)N3CCN(c4ccccn4)CC3)N2C1	25.1µM*
Cc1ccc(N(CC(=O)N[C@H]2CC[C@H]2N)S(C)(=O)=O)cc1	i
O=C1OCC2=C1C(c1ccc3c(c1)OCO3)CC(=O)N2c1ccc(F)cc1 (configuration not stated)	i
O=C1c2cnc(-c3cccc(O)c3)nc2OCCN1c1cccc(C(F)(F)F)c1	i
COc1ccc(-c2ccnc(-c3nnc(C)n3C3CCCCC3)c2)cc1OC	35.5µM*
CC(C)CCN1CCOc2cc(C(=O)NCc3cccs3)ccc2C1	i
CC(C)CC(=O)N1C(C(=O)NCC2CCCO2)COC12CCCC(C)C2 (configuration not stated)	i
C=C(C)c1cccc(C(C)(C)NC(=O)NC(CC)CO)c1 (configuration not stated)	i
O=c1c2nc(N3CCC(c4ccccc4)CC3)ccc2ncn1C1CC1	35.5µM*
Cc1nc(Cc2nn3c(-c4ccc(F)c(Br)c4)nnc3s2)cs1	i
CC(C)c1nnc(NC(=O)NCC(O)c2ccc(F)cc2)s1 (configuration not stated)	i
O=C1COc2ccc(C(=O)COC(=O)c3cc(Br)ccc3Cl)cc2N1	i
O=C(c1cccnc1N1CC2CC(C1)[C@H]1CCCC(=O)N1C2)N1CC=C(c2ccccc2)CC1 (some centres not stated)	31.6µM*
Cn1cc(C(=O)N2CCC3(CC2)CC(=O)N(CCCc2ccccc2)C3)cn1	i
Cc1ccc(NC(=O)N2Cc3[nH]cnc3C[C@H]2c2nc(C(C)C)no2)cc1	i
C[S+](=O)([O-])c1ccc(-c2nccc3c(=O)cc(-c4cccnc4)oc23)cc1	35.5µM*
CC(C(=O)N1CCNC1=O)N1CCC(c2nc3ccccc3o2)CC1 (configuration not stated)	i
SMILES	KDM5B inh
CC(C)(C)c1[nH]c2ccccc2c1C=O	i
Fc1ccccc1OCc1nnc(-c2ccccc2)o1	i
Cn1nc(-c2ccccc2F)c2cc(C(=O)N3CCOCC3)sc21	i
COc1cccc(NC(=O)Cn2c(C)ccc(NC(=O)Nc3ccc(C)cc3)c2=O)c1	28.2µM*
CC(C)c1ccccc1NC(=O)/C=C/c1c(F)cccc1Cl	i
O=C(Cn1nnc(-c2ccccc2Cl)n1)N1CCCC1c1ccc2c(c1)OCCO2 (configuration not stated)	i
CC(C)n1c(SCC(=O)NCc2ccccc2)nnc1-c1ccc2c(c1)OCCCO2	i
CC(C)C(=O)Nc1ccc(C2(C(=O)N3CCN(c4ccccn4)CC3)CCCCC2)cc1	22.4µM*
COC(=O)C1CCNC1 (configuration not stated)	i
O=C([C@@H]1Cc2nc[nH]c2CN1Cc1ccc(C(F)(F)F)cc1)N1CCOCC1	i
Clc1cccc(-n2ncc3c(NC4CCCC4)ncnc32)c1	i
O=C(Cc1ccc(F)cc1)N1CCN(c2ncnc3c2nnn3-c2ccc(F)cc2)CC1	i
Cc1ncsc1CCC(=O)N(C)Cc1csc(-c2ccccc2)n1	i
O=C(Nc1ccc([C@H]2OCC(=O)N(Cc3ccc(F)cc3)[C@@H]2CO)cc1)C1CCC1	i
O=C(Nc1ccc2oc(-c3ccccc3F)nc2c1)c1cccc(I)c1	i
O=C(NCc1ccc(CN2CCOCC2)cc1)c1cnn(-c2ccccc2)c1	i
C[S+](=O)([O-])N1CCCCC1c1nnc2n1CCNC2 (configuration not stated)	i
CC(C)CNc1ccc2c(n1)C(C)(C(=O)NCc1cnccn1)CN(Cc1ccccc1)C2 (configuration not stated)	i
Cc1cc(C(=O)N2CCC(=O)N(Cc3ccc(F)cc3)C(C(C)C)C2)n[nH]1 (configuration not stated)	i
O=C(Cc1ccc(F)cc1)N1CCCN(c2nc3ncccc3o2)CC1	i
O=C(NCc1cccc(C(F)(F)F)c1)c1cccc2c1CCN2C(=O)C1CC1	i
COc1cccc(-n2cnnc2SC(C)C(=O)Nc2ccc(C(C)C)cc2)c1 (configuration not stated)	i
Cc1ccc(-c2nc(SCC(=O)N3CCCC3c3ccc4c(c3)OCCCO4)n[nH]2)cc1 (configuration not stated)	i
CC1=C(C(=O)OCC2CCCCC2)C(c2ccc(F)cc2F)CC(=O)N1 (configuration not stated)	i
CCCCC(=O)Nc1ccc(OCC)c2ncccc12	i
SMILES	KDM5B inh
O=C(Cc1c[nH]c2ncc(-c3ccccc3)cc12)NCCc1ccccc1	i
COc1ccc(C2(C(=O)N(C)Cc3ccc(OC(F)(F)F)cc3)CCOCC2)cc1	i
CC(C)(C)C1CCc2c(sc3c2C(c2ccc(O)cc2)CC(=O)N3)C1 (configuration not stated)	i
NC(=O)NC(=O)COC(=O)c1ccc2c(c1)OCCO2	i
CC(C)Cc1cc(C(=O)N[C@H](C2CCNCC2)C2CC(O)C2)nc(N)n1 (some centres not stated)	22.4µM*
COCc1ccc2c(c1)c(OC(C)(C)C(=O)NCC(C)C)nn2Cc1cccnc1	i
